About 8,800 targets were measured; listed, in parts, are those with a hit and a random draw of the rest. About 0.5% of all pairs of compound and target were hits.
Assays:
Experiment in all cases: log2 fold change, soluble protein after heating vs DMSO (PISA); higher = thermal stabilisation; K562 lysate, 10 uM; active = over 0.2 and 3.5 SD of the protein, either way, in both replicates (recomputed)
lapatinib = compound: CS(=O)(=O)CCNCc1ccc(-c2ccc3ncnc(Nc4ccc(OCc5cccc(F)c5)c(Cl)c4)c3c2)o1 [lapatinib]
In short: (§1)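 Log-two fold change in thermal stability relative to solvent controls is reported from duplicates. For each sample, crude K562 extract from dounce-homogenised pellets in PBS pH 7.4 with 1 mM MgCl2, at 1 mg/mL protein, was treated with 10 μM compound for 30 min. Aliquots heated for 3 min across 48°C-58°C were pooled, brought to 0.5% NP-40 at 4°C and cleared at 21,000xg for 90 min. The supernatant was quantified by TMTpro 16plex LC-MS/MS with channel sums equalised.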

pictilisib = compound: CS(=O)(=O)N1CCN(Cc2cc3nc(-c4cccc5[nH]ncc45)nc(N4CCOCC4)c3s2)CC1 [pictilisib]
In short: as §1

crizotinib = compound: C[C@@H](Oc1cc(-c2cnn(C3CCNCC3)c2)cnc1N)c1c(Cl)ccc(F)c1Cl [crizotinib]
In short: as §1

[1] = compound: C[C@H](C1=CC=C(C=C1)C(=O)NC2=C3C=CNC3=NC=C2)N
In short: as §1

duvelisib = compound: C[C@H](Nc1ncnc2nc[nH]c12)c1cc2cccc(Cl)c2c(=O)n1-c1ccccc1 [duvelisib]
In short: as §1

gandotinib = compound: Cc1cc(Nc2cc(CN3CCOCC3)c3nc(C)c(Cc4ccc(Cl)cc4F)n3n2)n[nH]1 [gandotinib]
In short: as §1

tozasertib = compound: Cc1cc(Nc2cc(N3CCN(C)CC3)nc(Sc3ccc(NC(=O)C4CC4)cc3)n2)n[nH]1 [tozasertib]
In short: as §1

doramapimod = compound: Cc1ccc(-n2nc(C(C)(C)C)cc2NC(=O)Nc2ccc(OCCN3CCOCC3)c3ccccc23)cc1 [doramapimod]
In short: as §1

bafetinib = compound: Cc1ccc(NC(=O)c2ccc(CN3CC[C@H](N(C)C)C3)c(C(F)(F)F)c2)cc1Nc1nccc(-c2cncnc2)n1 [bafetinib]
In short: as §1

[2] = compound: Cc1cccc(CC(=O)N2CCc3c2ccc(-c2cn(C)c4ncnc(N)c24)c3F)n1
In short: as §1

Measured: log2 fold change

THAP9 (UniProt Q9H5L6)
Chain of UniProt Q9H5L6 (Q9H5L6 whole entry, looked up): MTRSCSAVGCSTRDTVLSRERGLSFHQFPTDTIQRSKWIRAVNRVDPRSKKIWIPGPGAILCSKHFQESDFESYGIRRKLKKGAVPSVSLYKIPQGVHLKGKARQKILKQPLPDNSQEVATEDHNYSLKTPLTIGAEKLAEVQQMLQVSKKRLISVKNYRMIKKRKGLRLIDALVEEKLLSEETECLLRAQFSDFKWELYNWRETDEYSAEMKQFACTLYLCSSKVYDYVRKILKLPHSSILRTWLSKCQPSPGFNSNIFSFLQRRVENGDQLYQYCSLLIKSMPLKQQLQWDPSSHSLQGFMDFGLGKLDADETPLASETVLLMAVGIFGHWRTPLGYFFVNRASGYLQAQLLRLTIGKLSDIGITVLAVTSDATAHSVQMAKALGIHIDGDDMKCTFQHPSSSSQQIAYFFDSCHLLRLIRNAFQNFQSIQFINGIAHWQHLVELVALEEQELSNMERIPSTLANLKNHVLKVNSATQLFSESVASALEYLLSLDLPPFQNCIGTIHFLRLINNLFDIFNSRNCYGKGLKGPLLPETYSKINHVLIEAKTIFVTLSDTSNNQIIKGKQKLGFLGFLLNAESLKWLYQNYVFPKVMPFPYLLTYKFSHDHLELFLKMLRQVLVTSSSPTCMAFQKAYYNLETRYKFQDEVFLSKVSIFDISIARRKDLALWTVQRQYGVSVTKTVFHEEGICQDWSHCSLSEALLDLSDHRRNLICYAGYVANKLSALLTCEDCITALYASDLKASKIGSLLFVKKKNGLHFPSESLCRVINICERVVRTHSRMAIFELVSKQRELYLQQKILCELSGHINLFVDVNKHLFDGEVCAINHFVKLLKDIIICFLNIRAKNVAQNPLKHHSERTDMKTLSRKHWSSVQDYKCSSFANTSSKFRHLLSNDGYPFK
inactive: lapatinib -0.035 | pictilisib -0.154 | crizotinib -0.203 | duvelisib 0.012 | gandotinib 0.429 | tozasertib -0.045 | doramapimod 0.009 | bafetinib -0.007 | [2] 0.323
active: [1] -0.675

UBR1 (UniProt Q8IWV7)
inactive: lapatinib -0.018 | pictilisib -0.035 | crizotinib -0.082 | [1] -0.046 | duvelisib 0.01 | gandotinib -0.081 | tozasertib 0 | doramapimod 0.039 | bafetinib -0.065 | [2] 0.032

TCF3 (UniProt P15923)
inactive: lapatinib 0.014 | pictilisib 0.014 | crizotinib 0.066 | [1] -0.042 | gandotinib 0.053 | tozasertib -0.013 | doramapimod -0.031 | bafetinib -0.036 | [2] -0.032
active: duvelisib 0.22

TPM4 (UniProt P67936)
inactive: lapatinib -0.002 | pictilisib -0.043 | crizotinib 0.003 | [1] -0.001 | duvelisib -0.021 | gandotinib 0.039 | tozasertib -0.098 | doramapimod -0.029 | bafetinib -0.055 | [2] -0.018

TNIK isoform 5 (UniProt Q9UKE5)
inactive: lapatinib -0.098 | pictilisib 0.046 | crizotinib -0.035 | [1] 0.051 | duvelisib 0.009 | gandotinib 0.025 | doramapimod 0.311 | bafetinib -0.055 | [2] -0.02

TFPI (UniProt P10646)
Chain of UniProt P10646 (P10646 whole entry, looked up): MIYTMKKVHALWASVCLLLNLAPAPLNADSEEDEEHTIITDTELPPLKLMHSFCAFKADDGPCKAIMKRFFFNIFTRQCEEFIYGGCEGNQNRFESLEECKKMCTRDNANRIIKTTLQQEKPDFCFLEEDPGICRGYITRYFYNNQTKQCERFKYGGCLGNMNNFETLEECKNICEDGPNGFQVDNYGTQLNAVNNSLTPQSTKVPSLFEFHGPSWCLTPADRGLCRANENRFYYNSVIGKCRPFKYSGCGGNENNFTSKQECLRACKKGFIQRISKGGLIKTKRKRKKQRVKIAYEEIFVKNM
active: [1] 0.625
inactive: lapatinib -0.035 | pictilisib 0.009 | crizotinib 0.036 | gandotinib -0.202 | tozasertib -0.01 | doramapimod 0.082 | bafetinib 0.149 | [2] -0.301

UBAP2L isoform 5 (UniProt Q14157)
inactive: lapatinib -0.022 | pictilisib -0.116 | crizotinib 0.099 | [1] -0.002 | duvelisib -0.047 | gandotinib 0.034 | tozasertib -0.049 | doramapimod -0.121 | bafetinib -0.015 | [2] -0.026

TFAP4 (UniProt Q01664)
active: [1] 0.477
inactive: lapatinib -0.05 | pictilisib 0.022 | crizotinib 0.009 | gandotinib 0.033 | tozasertib -0.05 | doramapimod 0.017 | bafetinib -0.214 | [2] -0.217

TPD52L2 isoform 7 (UniProt O43399)
Chain of UniProt O43399 (O43399 whole entry, looked up): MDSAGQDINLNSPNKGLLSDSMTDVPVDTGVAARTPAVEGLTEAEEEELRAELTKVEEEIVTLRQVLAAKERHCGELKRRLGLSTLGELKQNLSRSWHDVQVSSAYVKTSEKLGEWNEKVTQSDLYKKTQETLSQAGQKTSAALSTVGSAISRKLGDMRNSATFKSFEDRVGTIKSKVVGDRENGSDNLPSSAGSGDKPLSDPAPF
active: gandotinib 0.222
inactive: lapatinib 0.039 | pictilisib 0.003 | crizotinib 0.095 | [1] -0.124 | duvelisib -0.022 | tozasertib 0.043 | doramapimod 0.03 | bafetinib 0.139 | [2] 0.057

UBN1 (UniProt Q9NPG3)
inactive: lapatinib -0.187 | crizotinib -0.042 | [1] -0.057 | duvelisib -0.092 | gandotinib 0.215 | tozasertib 0.069 | doramapimod -0.256 | [2] 0.308

TEDC1 (UniProt Q86SX3)
Chain of UniProt Q86SX3 (Q86SX3 whole entry, looked up): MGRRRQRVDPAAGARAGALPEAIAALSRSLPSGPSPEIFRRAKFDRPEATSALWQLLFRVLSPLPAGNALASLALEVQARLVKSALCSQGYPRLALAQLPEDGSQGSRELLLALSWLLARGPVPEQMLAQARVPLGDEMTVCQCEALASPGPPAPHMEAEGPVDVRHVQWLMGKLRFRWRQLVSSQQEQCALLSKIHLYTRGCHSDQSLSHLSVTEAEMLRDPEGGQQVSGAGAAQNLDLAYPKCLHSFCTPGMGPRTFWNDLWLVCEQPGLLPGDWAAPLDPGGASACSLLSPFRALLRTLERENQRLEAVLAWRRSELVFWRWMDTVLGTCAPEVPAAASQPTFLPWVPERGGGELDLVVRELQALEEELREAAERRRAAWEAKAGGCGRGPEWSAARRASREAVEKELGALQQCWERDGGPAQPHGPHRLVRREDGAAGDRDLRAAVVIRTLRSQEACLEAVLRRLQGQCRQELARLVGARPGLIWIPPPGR
inactive: lapatinib -0.064 | crizotinib -0.078 | duvelisib 0.159 | tozasertib -0.103 | doramapimod 0.009

TXNIP (UniProt Q9H3M7)
inactive: pictilisib 0.029 | crizotinib -0.045 | [1] 0.143 | duvelisib 0 | gandotinib -0.089 | tozasertib -0.015 | doramapimod 0.019 | bafetinib -0.042 | [2] -0.037

UBXN2B (UniProt Q14CS0)
inactive: lapatinib -0.226 | pictilisib -0.036 | [1] -0.01 | duvelisib 0.07 | gandotinib 0.213 | tozasertib 0.027 | bafetinib 0.003 | [2] -0.005

TMC1 (UniProt Q8TDI8)
inactive: lapatinib -0.134 | crizotinib -0.262 | tozasertib 0.074 | doramapimod 0.252

TJP1 (UniProt H0Y3R8)
inactive: [1] 0.068 | gandotinib -0.057 | [2] -0.063

TFPI isoform 2 (UniProt P10646)
inactive: crizotinib 0.045 | doramapimod -0.121

UBIAD1 (UniProt Q9Y5Z9)
inactive: lapatinib 0.031 | crizotinib -0.048 | [1] 0.036 | duvelisib -0.054 | gandotinib 0 | tozasertib -0.024 | doramapimod -0.014 | [2] 0.016

TPM3 isoform 3 (UniProt P06753)
Chain of UniProt P06753 (P06753 whole entry, looked up): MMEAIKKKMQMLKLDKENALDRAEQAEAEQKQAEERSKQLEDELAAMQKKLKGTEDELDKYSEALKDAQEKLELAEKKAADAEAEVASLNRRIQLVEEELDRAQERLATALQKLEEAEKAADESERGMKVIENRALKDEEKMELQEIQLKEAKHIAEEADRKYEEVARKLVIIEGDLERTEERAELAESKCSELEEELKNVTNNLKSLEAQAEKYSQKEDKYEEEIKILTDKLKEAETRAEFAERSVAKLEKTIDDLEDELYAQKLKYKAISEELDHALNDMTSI
active: [1] -0.411
inactive: lapatinib -0.009 | crizotinib 0.095 | duvelisib 0.011 | gandotinib 0.176 | tozasertib 0.143 | doramapimod 0.027 | [2] 0.202

TGFBR1 isoform 2 (UniProt P36897)
inactive: duvelisib -0.004 | tozasertib 0.022

TFPT (UniProt P0C1Z6)
inactive: lapatinib -0.004 | pictilisib 0.032 | duvelisib -0.005 | bafetinib -0.004

TCF3 (UniProt X6REB3)
inactive: [1] -0.081 | gandotinib 0.269 | [2] 0.105

U2AF1L5 (UniProt P0DN76)
inactive: lapatinib 0.091 | duvelisib 0.021 | gandotinib 0.114 | tozasertib 0.207 | [2] 0.342
active: [1] -0.904

TUBA4A (UniProt C9JQ00)
inactive: pictilisib -0.2 | [1] -0.094 | gandotinib -0.142 | bafetinib -0.368 | [2] 0.228

TRIM3 (UniProt O75382)
inactive: lapatinib 0.009 | tozasertib -0.056

TMPO isoform 2 (UniProt P42167)
inactive: pictilisib 0.04 | duvelisib -0.041 | tozasertib -0.029 | bafetinib -0.026

TCF3 isoform 2 (UniProt P15923)
inactive: crizotinib -0.048 | doramapimod 0.092

TM2D3 (UniProt Q9BRN9)
Chain of UniProt Q9BRN9 (Q9BRN9 whole entry, looked up): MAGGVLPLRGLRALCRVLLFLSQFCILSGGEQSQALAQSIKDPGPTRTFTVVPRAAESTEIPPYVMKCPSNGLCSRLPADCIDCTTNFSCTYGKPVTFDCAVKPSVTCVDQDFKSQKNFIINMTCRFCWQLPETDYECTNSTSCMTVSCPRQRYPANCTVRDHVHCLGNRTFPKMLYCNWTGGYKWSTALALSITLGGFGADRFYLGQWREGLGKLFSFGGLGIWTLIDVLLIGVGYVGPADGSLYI
active: [1] -0.836
inactive: pictilisib 0.069 | gandotinib 0.329 | tozasertib -0.075 | bafetinib 0.048 | [2] 0.348

UBR4 isoform 4 (UniProt Q5T4S7)
inactive: lapatinib 0.146 | duvelisib -0.143 | tozasertib 0.079

TRPM4 (UniProt Q8TD43)
inactive: pictilisib -0.085 | crizotinib 0.055 | duvelisib 0.042 | gandotinib 0.088 | doramapimod -0.111 | bafetinib -0.02 | [2] 0.25
active: [1] -0.654

TSPAN3 (UniProt O60637)
Chain of UniProt O60637 (O60637 whole entry, looked up): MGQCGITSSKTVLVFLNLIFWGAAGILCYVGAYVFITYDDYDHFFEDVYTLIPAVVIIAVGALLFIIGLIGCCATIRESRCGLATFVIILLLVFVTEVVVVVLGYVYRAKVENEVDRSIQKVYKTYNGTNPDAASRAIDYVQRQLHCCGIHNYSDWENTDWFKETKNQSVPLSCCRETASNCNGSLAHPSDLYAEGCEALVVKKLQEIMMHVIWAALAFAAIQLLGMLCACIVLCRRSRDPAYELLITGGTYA
active: [1] 0.513
inactive: lapatinib -0.013 | duvelisib -0.058 | gandotinib -0.163 | tozasertib -0.01 | [2] -0.342

TUBAL3 (UniProt A6NHL2)
inactive: lapatinib -0.07 | pictilisib -0.034 | [1] -0.434 | duvelisib -0.001 | gandotinib 0.312 | tozasertib 0.09 | bafetinib -0.232
active: [2] 0.567

TJP1 (UniProt G3V1L9)
inactive: pictilisib 0.157 | crizotinib 0.068 | [1] 0.027 | duvelisib -0.042 | gandotinib 0.071 | doramapimod -0.209 | bafetinib -0.047 | [2] 0.059

TPD52L2 isoform 3 (UniProt O43399)
inactive: pictilisib -0.112 | [1] -0.155 | gandotinib 0.377 | bafetinib -0.102 | [2] -0.124

UCP2 (UniProt P55851)
active: crizotinib -0.441
inactive: doramapimod -0.141

TEC (UniProt P42680)
inactive: lapatinib 0.007 | tozasertib -0.198

TNKS (UniProt O95271)
Chain of UniProt O95271 (O95271 whole entry, looked up): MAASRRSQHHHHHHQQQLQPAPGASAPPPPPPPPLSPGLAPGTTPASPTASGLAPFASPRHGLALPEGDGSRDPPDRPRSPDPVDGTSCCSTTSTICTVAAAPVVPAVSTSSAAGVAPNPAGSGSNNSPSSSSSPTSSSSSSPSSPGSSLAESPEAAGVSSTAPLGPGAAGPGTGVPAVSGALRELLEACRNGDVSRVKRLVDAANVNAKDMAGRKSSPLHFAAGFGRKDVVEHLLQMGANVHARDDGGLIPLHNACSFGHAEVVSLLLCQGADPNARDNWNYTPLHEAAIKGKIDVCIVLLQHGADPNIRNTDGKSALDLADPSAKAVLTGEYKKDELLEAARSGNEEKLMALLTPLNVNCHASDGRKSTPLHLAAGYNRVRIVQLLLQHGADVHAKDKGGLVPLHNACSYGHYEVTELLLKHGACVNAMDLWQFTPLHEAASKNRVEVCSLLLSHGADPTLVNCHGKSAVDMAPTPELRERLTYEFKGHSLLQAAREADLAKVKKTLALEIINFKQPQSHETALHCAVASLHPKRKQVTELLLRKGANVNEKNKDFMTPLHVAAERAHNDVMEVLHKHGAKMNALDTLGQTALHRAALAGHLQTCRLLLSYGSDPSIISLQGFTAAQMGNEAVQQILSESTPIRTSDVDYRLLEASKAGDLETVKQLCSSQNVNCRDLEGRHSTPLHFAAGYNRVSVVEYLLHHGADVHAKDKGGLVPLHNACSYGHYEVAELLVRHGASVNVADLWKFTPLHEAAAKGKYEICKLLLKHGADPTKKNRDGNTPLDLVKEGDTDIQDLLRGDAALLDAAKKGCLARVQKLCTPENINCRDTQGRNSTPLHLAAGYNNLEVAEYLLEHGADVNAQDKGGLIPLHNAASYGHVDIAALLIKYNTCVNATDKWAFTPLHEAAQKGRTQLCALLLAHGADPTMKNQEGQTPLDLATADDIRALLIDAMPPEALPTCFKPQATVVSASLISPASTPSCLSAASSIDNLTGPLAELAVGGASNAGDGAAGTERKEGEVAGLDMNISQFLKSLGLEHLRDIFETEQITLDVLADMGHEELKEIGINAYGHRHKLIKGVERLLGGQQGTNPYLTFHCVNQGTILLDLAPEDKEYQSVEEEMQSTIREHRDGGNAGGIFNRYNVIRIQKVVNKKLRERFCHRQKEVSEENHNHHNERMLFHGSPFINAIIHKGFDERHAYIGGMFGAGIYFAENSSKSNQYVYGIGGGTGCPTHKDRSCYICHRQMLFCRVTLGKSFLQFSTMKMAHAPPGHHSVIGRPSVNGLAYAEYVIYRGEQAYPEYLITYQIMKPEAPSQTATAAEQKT
inactive: lapatinib -0.085 | crizotinib -0.031 | duvelisib -0.027 | gandotinib 0.038 | tozasertib 0.073 | doramapimod -0.013 | [2] 0.107
active: [1] -0.302

TRAF7 (UniProt Q6Q0C0)
inactive: crizotinib -0.01 | [1] -0.241 | duvelisib -0.029 | gandotinib -0.128 | tozasertib 0.124 | doramapimod 0.122 | [2] 0.127

TK1 (UniProt K7ERV3)
inactive: pictilisib -0.144 | crizotinib 0.075 | [1] -0.07 | duvelisib -0.021 | gandotinib 0.04 | doramapimod 0.041 | bafetinib -0.181 | [2] 0.01
active: tozasertib 0.319

TCF4 (UniProt P15884)
inactive: lapatinib -0.212 | crizotinib 0.128 | [1] 0.039 | duvelisib 0.039 | gandotinib -0.022 | tozasertib -0.044 | doramapimod -0.099 | [2] 0

TTLL12 (UniProt V9GY16)
inactive: pictilisib 0.058 | crizotinib 0.072 | [1] -0.169 | gandotinib 0.188 | tozasertib -0.087 | doramapimod -0.029 | bafetinib -0.187 | [2] 0.263

TLE3 (UniProt H0YL70)
inactive: duvelisib 0.037

UBAP2L (UniProt F8W726)
inactive: lapatinib -0.15 | crizotinib 0.098 | doramapimod -0.068

TTC37 (UniProt Q6PGP7)
inactive: lapatinib -0.157 | pictilisib -0.03 | crizotinib -0.202 | duvelisib 0.096 | doramapimod 0.069 | bafetinib -0.26

UBAP2, A0A0D9SFI5
inactive: crizotinib -0.037 | doramapimod -0.056

TLK2 isoform 3 (UniProt Q86UE8)
Chain of UniProt Q86UE8 (Q86UE8 whole entry, looked up): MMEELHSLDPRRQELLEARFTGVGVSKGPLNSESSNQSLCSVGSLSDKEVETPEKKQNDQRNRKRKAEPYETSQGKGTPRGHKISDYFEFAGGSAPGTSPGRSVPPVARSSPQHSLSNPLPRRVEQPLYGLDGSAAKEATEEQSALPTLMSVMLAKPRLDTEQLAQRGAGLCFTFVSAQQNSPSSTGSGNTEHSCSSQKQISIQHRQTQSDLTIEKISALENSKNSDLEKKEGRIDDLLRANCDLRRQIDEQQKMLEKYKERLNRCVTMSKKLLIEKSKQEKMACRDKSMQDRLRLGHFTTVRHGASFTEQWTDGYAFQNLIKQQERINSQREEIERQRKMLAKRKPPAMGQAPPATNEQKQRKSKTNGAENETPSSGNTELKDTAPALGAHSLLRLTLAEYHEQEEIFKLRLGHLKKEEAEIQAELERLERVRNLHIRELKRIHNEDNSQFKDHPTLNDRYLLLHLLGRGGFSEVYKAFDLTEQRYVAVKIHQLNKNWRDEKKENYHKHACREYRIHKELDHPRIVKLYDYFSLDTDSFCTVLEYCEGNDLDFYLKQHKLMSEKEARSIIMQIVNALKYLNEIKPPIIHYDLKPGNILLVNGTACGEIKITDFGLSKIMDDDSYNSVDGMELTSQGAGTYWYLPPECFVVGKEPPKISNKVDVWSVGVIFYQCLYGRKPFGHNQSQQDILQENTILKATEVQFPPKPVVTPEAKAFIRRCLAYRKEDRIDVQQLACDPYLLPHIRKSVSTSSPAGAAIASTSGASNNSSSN
inactive: [1] 0.012 | gandotinib 0.009 | [2] -0.101

TMEM132A isoform 2 (UniProt Q24JP5)
inactive: lapatinib -0.172 | crizotinib -0.237 | [1] -0.084 | gandotinib 0.077 | tozasertib 0.042 | doramapimod -0.163 | [2] 0.002

Source: the supplement of paper PMC10849652
